Laboratory results taken from the supplement of paper PMC10681739.

Columns and labels:
ETS1 [1] = molecular target: T1, ETS1 (UniProt P14921); assay: ETS1 binding intensity (PBM fluorescence), ETS1 alone (arbitrary fluorescence units); higher = stronger binding; conditions: ETS1 concentration 1 nM; RUNX1 concentration 0 nM
T1 sequence: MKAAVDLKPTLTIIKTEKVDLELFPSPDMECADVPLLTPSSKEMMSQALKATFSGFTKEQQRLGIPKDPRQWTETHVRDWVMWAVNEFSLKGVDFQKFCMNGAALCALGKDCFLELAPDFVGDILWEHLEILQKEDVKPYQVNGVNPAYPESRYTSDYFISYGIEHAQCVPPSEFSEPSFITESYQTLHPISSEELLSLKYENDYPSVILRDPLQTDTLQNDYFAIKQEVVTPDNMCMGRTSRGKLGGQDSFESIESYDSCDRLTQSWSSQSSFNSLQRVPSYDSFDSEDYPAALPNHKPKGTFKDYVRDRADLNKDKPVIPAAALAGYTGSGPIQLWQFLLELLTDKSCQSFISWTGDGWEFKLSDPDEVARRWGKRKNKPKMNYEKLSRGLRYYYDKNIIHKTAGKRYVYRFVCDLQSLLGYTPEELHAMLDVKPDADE

RUNX1 [2] = molecular target: RUNX1 (UniProt Q01196); assay: RUNX1 binding intensity (PBM fluorescence), RUNX1 alone (arbitrary fluorescence units); higher = stronger binding; conditions: RUNX1 concentration 2 nM; ETS1 concentration 0 nM
Experimental: (§1)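 Cooperative gcPBM on 36-bp genomic probes with neighbouring ETS1 and RUNX1 sites. Recombinant human RUNX1 (2 nM) was incubated alone or with ETS1 (25 nM) and detected with anti-RUNX1 antibody plus Alexa488 secondary. Values are medians over 4 replicate spots; the RUNX1+ETS1 data were normalised to the RUNX1-only data. The probes sit in constant array flanks that are not printed.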

ETS1 [3] = molecular target: T1, ETS1; assay: ETS1 binding intensity (PBM fluorescence) in presence of RUNX1, normalised to ETS1-only experiment (arbitrary fluorescence units); higher = stronger binding; conditions: ETS1 concentration 1 nM; RUNX1 concentration 25 nM
RUNX1 [4] = molecular target: RUNX1 (UniProt Q01196); assay: RUNX1 binding intensity (PBM fluorescence) in presence of ETS1, normalised to RUNX1-only experiment (arbitrary fluorescence units); higher = stronger binding; conditions: RUNX1 concentration 2 nM; ETS1 concentration 25 nM
Experimental: as §1
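Wherever RUNX1 binding intensity (PBM fluorescence) in presence of ETS1, normalised to RUNX1-only experiment is given: Full-length recombinant human ETS1 or RUNX1 bound to double-stranded 36-bp genomic probes on microarrays, detected by protein-specific primary antibody and Alexa488 secondary, spot fluorescence as median of four replicate spots.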
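Wherever RUNX1 binding intensity (PBM fluorescence), RUNX1 alone is given: Full-length recombinant human RUNX1 bound to double-stranded 36-bp genomic probes on a high-density microarray, scored as Alexa488 fluorescence per spot via anti-RUNX1 antibody, median of four replicate spots.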

Sequence of RUNX1 (Q01196 whole entry): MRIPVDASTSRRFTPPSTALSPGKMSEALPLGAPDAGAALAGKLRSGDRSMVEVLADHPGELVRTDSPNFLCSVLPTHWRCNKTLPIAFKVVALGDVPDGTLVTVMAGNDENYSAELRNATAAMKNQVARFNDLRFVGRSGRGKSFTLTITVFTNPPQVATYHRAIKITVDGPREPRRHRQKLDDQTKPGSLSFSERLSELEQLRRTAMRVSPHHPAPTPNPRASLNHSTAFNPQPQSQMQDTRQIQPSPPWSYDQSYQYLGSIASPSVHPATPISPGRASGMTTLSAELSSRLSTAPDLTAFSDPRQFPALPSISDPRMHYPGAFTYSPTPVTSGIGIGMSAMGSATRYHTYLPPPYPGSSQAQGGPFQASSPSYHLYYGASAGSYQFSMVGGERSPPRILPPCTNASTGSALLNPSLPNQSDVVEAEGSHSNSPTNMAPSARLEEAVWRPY

Sequence | ETS1 binding intensity (ETS1 [1]) | RUNX1 binding intensity (RUNX1 [2]) | ETS1 binding intensity (ETS1 [3]) | RUNX1 binding intensity (RUNX1 [4])
ACCTGTAGGCGGAAGTCTGTGGCTTTATTTACACAG | 2340 | 792 | 5710 | 1730
GACCTGGGTTTCCTGTCTGTACATCGCGGTTCCTAC | 936 | 856 | 1260 | 1830
ACCCTACTTCCGTTGCTGTGTTGCGGAGGTGACCTA | 1210 | 844 | 1240 | 1700
GGGCGGGTGAGACCAGGATGTGGGTTCCCCCACCTT | 1880 | 775 | 3540 | 1120
CTCTGAGCAGGAAGTGACAAAACCACGCAGGGCAGG | 3150 | 798 | 6770 | 1160
CTGCACTTCCGGTCAGGCGGTCGGGCTGCGGGGCCC | 5690 | 739 | 6710 | 2680
TGCTTCCCTTCCGTTCCGACAGCGAAAACCGCTGCC | 532 | 998 | 783 | 2030
TGCAGTCTCAACTTCCTGCGGTCAAGTGATCCTTCA | 654 | 3750 | 1410 | 6540
CACCCTCAACTTCCTGACCCATAAACCACAAGCTAT | 468 | 6110 | 1810 | 13100
CGTTCTCTCATTTCCTGTGTGCACCCACATGAACCA | 3340 | 1740 | 3230 | 2920
ACGACGTCCCGGAAGTGCTGCGGCAATGTTGCTCTT | 5570 | 759 | 6620 | 1470
GGTCTCACCGCTCTTCCGCTTGCGGTTTCGGGGGCC | 780 | 2320 | 5370 | 4570
CAAGGTTCCTCCGCTTCCTGCCCGCAGGCCGAACCT | 956 | 840 | 1600 | 1830
TCCCCACATCCTTTAAAACGATGAGATAACCACATG | 398 | 1000 | 636 | 2960
GGCACCGGAAGTAGAGCTGCCCCTAGTTGCGGCAGT | 9240 | 767 | 12800 | 1380
CCCTGGACGGGAAGCGGCGGCCAGATCCGCAAGCCC | 584 | 808 | 747 | 940
AACTGCCTGGTGGCCGGAAACCGCTGGAGGGAGGGC | 4740 | 793 | 10100 | 1130
GGGGGAGTTTTCGGAAGCGCTAACCGCGTTGGGGCC | 365 | 860 | 874 | 954
ACAGGAAATGTTAGAGGTTGAGTTAGCGGTTATGAG | 1620 | 833 | 3640 | 914
CGATGCTTCCGGCCTCCTATTGGGTGGTTTCTTGGC | 895 | 789 | 1050 | 2040

Sequence | ETS1 binding intensity (ETS1 [1]) | RUNX1 binding intensity (RUNX1 [2]) | ETS1 binding intensity (ETS1 [3]) | RUNX1 binding intensity (RUNX1 [4])
GCCGCGAGTTCCGCCGGGTGGACCACAAATCCCGAG | 373 | 831 | 451 | 904
TGAAACCCAGCAGGATGTGGGTTAACGGCAGGGGAG | 2590 | 733 | 6440 | 2250
GCAGGCGGAGCTTGAGGAAACCGCAGATAAGTTTTT | 463 | 9080 | 2510 | 10200
CCCTTCGCTTCCGCTCCGCGTTCCCACAATGCAGTG | 884 | 1600 | 1090 | 3700
CCCCACCCAGACAGGAAACTGTGGCTTCTATCAGAT | 3020 | 820 | 4660 | 1550
ACGTACGGGATGTGGGAGGTTTGTTTTGACCACACC | 492 | 830 | 936 | 1160
GCGGAGGCGGAAGTCGTGCTGCTGCTGACCACGGCT | 2560 | 741 | 3170 | 1370
GTGGGGCGGGCTTCCGGCGCTCCCACCGCGAGCCGA | 921 | 790 | 1050 | 1500
GGGCCCGGGCCAGGAAGTGGTTTTGCAGAGGTGTTT | 4630 | 763 | 7660 | 1930
ATATATCACCCCTTCCTTGCAAAACCACAAGACCAA | 508 | 6030 | 1490 | 8230
TGTTTTTGTTTCCGTTTACAAACCACAACAAAGGTG | 736 | 2390 | 1620 | 4730
AGCCACATCCTCCCTTAGGTCTGACCGCAGCTTAAC | 381 | 4190 | 2170 | 5430
TTTGTAAGAGGAGGAAGTGGTTTGTAAGAGGAGAAA | 2180 | 835 | 3260 | 1270
TCATTTCCTCTGGTGTTATTGTGTTGTGGTTTTAAG | 417 | 1580 | 1560 | 3040
TGTCTCATTTCCTGTAGGTAACAGGCACCACAATAG | 1550 | 968 | 1470 | 1780
GTGGCCTCTTCAACAGGAAACCACAATATTTTTGTT | 4610 | 1410 | 10500 | 2710
TCACATCCTGTAATGGTTTGCGCATACCACAGTTCT | 455 | 825 | 684 | 1740
CCAAGTGTAAAACGGAAGCTCAACCACGAATCTTAC | 1510 | 800 | 2960 | 1100
CTACCGGAAATGCAGCACCACGTAAAATGCGGTCGG | 3650 | 912 | 15800 | 2050
